This is a sample that favours compounds with a hit; in the whole collection about 19% have one here.
IL-1B inflam inh: inflammasome signaling inhibition, IL-1 beta readout; THP-1 LPS/ATP IL-1B secretion, AlphaLISA, 16 h; stronger effect = lower value; activity change, % at 57.5 µM; 360,000 compounds, 4.7% hits; AID 743279; in the data active means activity change below about -50%; inconclusive means mostly about -30% to -49%
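Secreted IL-1B measured by AlphaLISA bead assay after 16 h compound exposure of THP-1 cells; compounds (final up to 57.5 uM) added 1 h before LPS (250 ng/mL) and ATP (1.25 mM) stimulation; lower signal means less secretion.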
TDP1 cell noCPT: qHTS for Inhibitors of human tyrosyl-DNA phosphodiesterase 1 (TDP1): qHTS in cells in absence of CPT. Potency, µM (highest dose often 46.2 µM), for inactives: top-dose activity change, negative = growth inhibition, usual class: inhibitors. DT40 Tdp1-/- hTDP1 cells, no CPT, ATP luminescence, 48 h. 420,000 compounds, 15% hits; further: potency means the concentration at half of the fitted maximal effect; nearly all actives have a fitted effect of over 55% in size
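Camptothecin absent (DMSO only). Human TDP1-complemented DT40 knockout cells, 400 cells/well, 37 °C for minimum 48 hr; ATP measured via CellTiter-Glo, 30 min dark incubation, luminescence.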
HT1080 IDH1KD tx: HT-1080 IDH1 knockdown cell toxicity (counter line). HT-1080 IDH1 knockdown viability, ATP luminescence, 48 h. 360,000 compounds, 2% hits. Potency, µM (series often up to 46.1 µM), without a hit: at the highest dose activity, negative = toxicity, most hits filed as cytotoxic. AID 686971;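 further: potency means the concentration at half of the fitted maximal effect; 0% = DMSO wells and -100% = cell-free medium wells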
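HT-1080-IDH1KD cells (IDH1 knocked down), 750/well in RPMI with 5% FBS, treated with compound 48 h at 37 degrees C. Viability by CellTiter-Glo luminescence, normalised to DMSO and no-cell wells; concentration-response curves classed.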
TDP1 cell CPT: growth inhibition of DT40 Tdp1-/-;hTDP1 cells with camptothecin (screen for TDP1 inhibitors) | AID 686979 | Potency, µM (top dose mostly 46.2 µM), for inactives: at the top dose activity change, negative = growth inhibition, hits mostly inhibitors | 420,000 compounds, 12% hits | chicken DT40 Tdp1-/-;hTDP1 cells + 20 nM CPT, ATP luminescence, 48 h; further: potency means the concentration at half of the fitted maximal effect; nearly all actives have a fitted effect of over 55% in size
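Cell growth measured by CellTiter-Glo luminescence after a minimum 48 h, 37 C compound exposure with 20 nM CPT in Tdp1-knockout DT40 cells stably expressing hTDP1, seeded 400/well; qHTS titration format.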
HT1080NT lethal: kills 2HG-producing HT-1080-NT fibrosarcoma cells; HT-1080-NT fibrosarcoma viability, CellTiter-Glo ATP luminescence, 48 h; Potency, µM (series often up to 46.1 µM), for the others: at the highest dose activity, negative = less viability, hits mostly cytotoxic; 360,000 compounds, 1.6% hits; AID 686970;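 further: NT is the 2HG producing partner of a matched IDH1 knockdown line; potency means the concentration at half of the fitted maximal effect; 0% = DMSO-treated cells and -100% = media-only wells without cells; nearly all actives have a fitted effect of over 55% in size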
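HT-1080-NT fibrosarcoma cells (2HG-overproducing), 750 cells/well in RPMI with 5% FBS, dosed after 2 h and incubated 48 h at 37C. CellTiter-Glo luminescence normalized to DMSO and no-cell wells; concentration-response curves fitted and classed.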
* = called active by the depositor; ? = inconclusive; · = not tested or not shown; [ ] = remark or other dose. Unless noted, the call rests on the fitted dose curve; in most records, active means well fitted curve in the direction sought with a large enough effect; inconclusive means small, poorly fitted or top-dose-only effect, or another doubt; inactive means no such curve, though single readings can be large; an effect the other way counts as inactive or inconclusive. Unless noted, on the % scale 0 is the no-effect control and ±100 the full control effect.

SMILES | IL-1B inflam inh | TDP1 cell noCPT | HT1080 IDH1KD tx | TDP1 cell CPT | HT1080NT lethal
Cn1cc(S(=O)(=O)N2CCNCC2)cc1C(N)=O | -5 | -3% | 9% | 2% | 4%
O=C(N/N=C/c1cccc(F)c1)c1ccc(Cl)cc1 | 0 | -5% | -8% | 27% | -2%
Cc1ccc2nc(-c3cccnc3)c(Nc3ccc(C(C)C)cc3)n2c1 | · | -5% | · | -25% | ·
COc1ccc(C(=O)Cn2c(C(C)=O)nc3ccccc32)cc1 | 13 | 7.3µM* | ? | 15µM* | -10%
CCN(CC)CCCC(C)NC(=O)c1ccc(C(F)(F)F)cc1 (stereo unspecified) | -50* | ? | -3% | 0% | -1%
CCCCOCCCNC(=O)C[C@@H]1C[C@@]2(C(=O)OC)CC(C)(C)CC=C2N(CCc2ccc(OC)c(OC)c2)C1=O | · | 15µM* | -9% | ? | -22%
CN(C)CCCN1C(=O)c2cccc3c([N+](=O)[O-])ccc(c23)C1=O | -51* | 2.3µM* | 5.8µM* | 2.3µM* | ?
O=C(/C=C/c1cccc(Cl)c1)NCc1ccccc1 | 11 | -5% | 28% | 13% | 19%
CC(C)(C)Cc1c(-c2cccc(Br)c2)nc2ccc(Cl)cn12 | 0 | ? | 3% | ? | 10%
CCC(C)n1c(/C=C/c2ccccc2)nc2ccccc21 (stereo unspecified) | 8 | ? | -7% | ? | -3%
Cc1ccc2[nH]c(=O)c3cc(C(=O)N(C)C4CCCCC4)sc3c2c1 | · | 10% | 1% | -3% | 4%
CC(=O)c1c(C)n(CC(=O)NCc2ccc3c(c2)OCO3)c2ccccc12 | -5 | 14µM* | -24% | 13µM* | ?
CCCC(=O)NC(c1ccc2c(c1)OCO2)c1cc(Cl)c2cccnc2c1O (stereo unspecified) | -82* | 3.7µM* | 3.7µM* | 4.6µM* | 8.2µM*
COc1cc(NS(=O)(=O)c2ccc3c(c2)CCCN3C(C)=O)cc(OC)c1OC | · | 9.2µM* | · | 8.2µM* | ·
Cc1cc(OCC(=O)N(C)Cc2ccccc2)ccc1Br | 7 | 23µM* | 0% | ? | 14%
Cc1cccc(N2CCN(c3ccc4cc(S(=O)(=O)N5CCC(C)CC5)ccc4n3)CC2)c1C | · | -16% | · | 1% | ·
O=C(CCn1c(=O)oc2cc(Cl)ccc21)Nc1ccc(N2CCOCC2)cc1 | 5 | -27% | 0% | -3% | -5%
Cc1ccc(-c2[nH]ncc2/C=N/n2c(COc3ccccc3C)nc3ccccc3c2=O)cc1 | -99* | 16µM* | ? | 21µM* | ?
COc1cc(OC)cc(-c2nc3nc(C)c(CCC(=O)Nc4ccc(Cl)cc4)c(C)n3n2)c1 | · | -20% | · | 15% | ·
CCOc1ccc(C2=Nn3c(nnc3-c3ccc(OC)cc3)SC2)cc1 | 20 | 2.6µM* | 6.5µM* | 2.1µM* | ?
CC(C)(C)C(=O)N1CCC2CC1c1cc(-c3ccc4c(c3)OCO4)ccc12 (stereo unspecified) | -28 | 23µM* | ? | ? | ?
COCCNC(=S)Nc1cccc2cnccc12 | 22 | 4% | 9% | -24% | 8%
COc1ccc(N(CC(=O)Nc2ccccc2C(=O)O)S(=O)(=O)c2ccc(C)c([N+](=O)[O-])c2)cc1 | -9 | -21% | -4% | 1% | -10%
O=C(CSc1ccccc1C(=O)O)NC1CCCCCC1 | 19 | -2% | 5% | 7% | 6%
Cc1cc2cc(C)c3nnc(SCC(=O)N4CCN(C(=O)c5ccco5)CC4)n3c2cc1C | -74* | 12µM* | ? | ? | -13%
SMILES | IL-1B inflam inh | TDP1 cell noCPT | HT1080 IDH1KD tx | TDP1 cell CPT | HT1080NT lethal
O=C(/C=C/Nc1ccccc1)c1ccccc1 | 12 | -6% | -14% | -25% | -12%
CC(=O)c1ccc(N2CCN(C(=O)C3CCN(S(=O)(=O)c4c(C)noc4/C=C/c4ccccc4F)CC3)CC2)cc1 | · | 10µM* | · | ? | ·
O=[N+]([O-])c1ccccc1-c1cc(-c2cc(Cl)ccc2O)n[nH]1 | -101* | ? | -13% | ? | -8%
Cc1cccc(N2CCN(C(=O)CN3C(=O)COc4ccc(S(=O)(=O)N5CCCCCC5)cc43)CC2)c1C | · | 16µM* | · | ? | ·
NS(=O)(=O)c1ccc(CCNC(=O)c2cc(-c3ccccn3)nc3ccc(Br)cc23)cc1 | 70 | ? | -19% | ? | ?
COc1ccc2cccc(N3CCN(CCNC(=O)c4ccc(F)cc4)CC3)c2c1 | · | 21µM* | · | 19µM* | ·
CCOc1ccc(-n2c(SCC(=O)N3CCC(C)CC3)nc3c([nH]c4ccccc43)c2=O)cc1 | · | 5.2µM* | · | 2.1µM* | ·
CCCn1c(CCC(=O)Nc2cccc(CC)c2)nc2cccnc21 | · | ? | · | 16µM* | ·
NNC(=O)c1c[nH]c2ccc(OCc3ccccc3)cc12 | 92 | -26% | -4% | 22% | -21%
CCC(C)Sc1c(C(C)C)cnc2c1c(=O)n(C)c(=O)n2C (stereo unspecified) | · | 13µM* | · | 23µM* | ·
COc1ccc(C(=O)NCc2nc(-c3ccccc3NC(=O)c3cc(C)oc3C)oc2C)cc1F | · | 3% | · | 25% | ·
COc1ccc2c(c1)OCC(Cc1ccc(OC)c(OC(C)=O)c1)C2=O (stereo unspecified) | · | 0.65µM* | · | 0.65µM* | ·
CCn1ncc(Br)c1C(=O)Nc1ccc(C(C)C)cc1 | -85* | -21% | -11% | 3% | -2%
CCc1cc2cc(C)cc(C)c2nc1SCC(=O)N1CCCC1 | 3 | ? | 2% | 29µM* | 1%
Cc1nc2cnc(N(C)C)nc2n(CCc2ccccc2)c1=O | · | 8.2µM* | · | 5.2µM* | ·
Fc1ccc(CNC(=S)NCc2ccc(F)cc2)cc1 | -5 | -14% | -7% | 13% | -3%
CCCCNC(=O)c1nc(-c2ccccc2)oc1-c1ccc(Cl)cc1 | 1 | ? | ? | ? | ?
COc1ccc2cc(CNC3CCS(=O)(=O)C3)c(-c3ccc(OC)c(OC)c3)nc2c1 (stereo unspecified) | · | -4% | · | 4%[9.04 µM] | ·
CC(/C=C/c1ccccc1)=N\Nc1nc(C)cc(C)n1 | 9 | 5.2µM* | 8% | 4.6µM* | 17%
O=S(=O)(NCCCCNS(=O)(=O)c1ccc(F)cc1)c1ccc(F)cc1 | 2 | ? | -10% | -13% | -10%
COc1cccc(C(=O)Nc2ccc3c(c2)C(=O)c2ccccc2C3=O)c1 | -1 | -16% | -17% | ? | -21%

High-throughput results: PubChem BioAssay, National Center for Advancing Translational Sciences (NCATS)
